Lassa entry inh: inhibitors of Lassa virus binding or cell entry. Potency, µM (doses to about 37.9 µM), without a hit: at the highest dose activity change, negative = inhibition, actives largely listed as inhibitors. actives 1.2% (n = 300,000). Lassa virus pseudotype entry inhibition, cell reporter. AID 540256; calls by dose curve; tested in HEK293 cells; also: potency is read from the fitted curve at half-maximal effect; nearly all actives have a fitted effect of over 50% in size
Pf growth 96h: P. falciparum growth inhibition at 96 hours; P. falciparum luciferase reporter growth, 96 h; Potency, µM (top dose mostly 28.7 µM), without a hit: at the top dose activity change, negative = inhibition, hits mostly inhibitors; actives 6.9% (n = 320,000); AID 504834; also: potency is read from the fitted curve at half-maximal effect
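Two parasite generations (96 h, 37 C, 5% CO2) of compound exposure in infected erythrocytes (0.05% parasitemia, 2% hematocrit). Luciferase-reporter P. falciparum; decreased luminescence indicates inhibited growth, aimed at apicoplast-acting delayed death.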
Pf growth 48h: P. falciparum growth inhibition at 48 hours (one generation) | P. falciparum luciferase growth in erythrocytes, 48 h | actives 5.9% (n = 310,000) | AID 504832 | Potency, µM (series often up to 28.7 µM), inactives show at the highest dose activity change, negative = inhibition, actives largely listed as inhibitors; also: potency is read from the fitted curve at half-maximal effect
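Erythrocytes infected with P. falciparum carrying an integrated firefly luciferase reporter (2% hematocrit, 0.1% parasitemia final) were exposed to compounds in RPMI 1640 with 0.5% Albumax at 37 C, 5% CO2. Growth inhibition was scored as reduced luminescence.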
Marburg entry inh: Marburg virus entry inhibition; Potency, µM (highest dose often 37.8 µM), inactives show at the top dose activity change, negative = inhibition, actives largely listed as inhibitors; Marburg virus pseudotyped entry inhibition, cell reporter; actives 1.8% (n = 300,000); AID 540276; calls by dose curve; tested in HEK293 cells; also: potency is read from the fitted curve at half-maximal effect
HCMV inh: inhibitors of human cytomegalovirus. actives 4.5% (n = 410,000). AID 1259415. activity change, negative = inhibition, % at 57.5 µM. HFF cells, HCMV-luciferase reporter, 72 h; active compounds read low; in the data active = activity change below about -60%; inconclusive = no clear call, values can overlap the other calls; inactive = above about -39%
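HFF cells seeded 16 h at 37C, treated with compounds, infected with luciferase-reporter HCMV at MOI 1 PFU/cell; luciferase read at 72 h post infection, normalized to buffer-only and Salinomycin controls.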
HCV inh: HCV inhibition | Potency, µM (titrated, usually from 41.8 µM), inactives show at the highest dose activity change, negative = inhibition, most hits filed as inhibitors | actives 3.4% (n = 340,000) | Huh7.5.1 HCVcc-Cre infection, luciferase reporter, 44 h | AID 651820; also: potency is read from the fitted curve at half-maximal effect
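Whole-lifecycle infectious HCVcc-Cre system; cells 1,000/well, compound then virus (~0.5 moi) added 4 h after plating, 44 h culture. Luciferase read 15 sec following 15 min substrate incubation, room temp.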
Active calls of the source: *; u = inconclusive; x = not tested or not shown; ! = not confirmed by another sample; [ ] = remark or other dose. Hits are enriched below; roughly 14% of the tested compounds scored in any of these assays. Unless noted, calls follow the shape of the dose curve; as a rule, active = well fitted inhibition curve with a large enough effect; inconclusive = small, poorly fitted or top-dose-only effect, or another doubt; inactive = no such curve, though single readings can be large or run the other way. % is scaled to controls: 0 for no effect and ±100 for the full control effect.

SMILES | Lassa entry inh | Pf growth 96h | Pf growth 48h | Marburg entry inh | HCMV inh | HCV inh
O=c1[nH]c(O)c(C=Nc2cccc(F)c2)c(=O)[nH]1 | x | 150% | 27% | x | -13 | -1%
Cc1nn2c(=O)cc(COC(=O)c3ccc(NC(=O)C4CCCCC4)cc3)nc2s1 | 4%[46.1 µM] | x | x | x | -65* | x
Fc1ccc(C(c2nnnn2Cc2cccs2)N2CCN(C3CCCCC3)CC2)cc1 (stereo not drawn) | -17% | u | u | 22µM*! | 40 | u
Cc1cc([N+](=O)[O-])ccc1NCc1ccc2ccccc2c1 | 9% | 9% | -3% | -25% | -27 | 11µM*
O=C(CN1CCCN(S(=O)(=O)c2ccc(Br)cc2)CC1)Nc1cccc(C(F)(F)F)c1 | 0%[46.1 µM] | x | x | u | 1 | x
O=C(Cn1ccc(=O)[nH]c1=O)Nc1nccs1 | x | x | x | x | -33 | x
O=C(NC1CCCCC1)C(=O)N(Cc1cccnc1)C(C(=O)NCc1ccco1)c1ccccc1 (stereo not drawn) | x | 5.2µM* | -27% | x | x | x
Cc1ccc2oc(C(F)(F)C(F)F)cc(=O)c2c1 | 14% | 36% | 17% | u | 34 | 17%
Cc1ccc(-c2cc(C(F)F)n3ncc(C(=O)N4CCN5CCCC5C4)c3n2)cc1 (stereo not drawn) | -1% | x | 12µM* | u | u | u
Cc1ccc(-c2nnc3ccccc3c2C(=O)Nc2ccccc2F)cc1 | u | x | x | x | 0 | x
CCNC(=O)c1ccc2nc(CCc3ccccc3)oc2c1 | 36%[46.1 µM] | x | x | x | 45 | x
CN1Cc2sccc2C(c2ccc(O)c(O)c2)C1 (stereo not drawn) | -8% | x | x | 16% | x | x
O=C(CNC(=S)N(Cc1ccccc1)Cc1cccnc1)NC1CCCCC1 | 14% | 9.3µM* | u | -13% | -32 | -10%
CCOC(=O)N1CCN(C(=O)c2oc3ccc(S(=O)(=O)N(CC)CC)cc3c2C)CC1 | u | -10% | 5.2µM* | 1%[46.1 µM] | -23 | -8%
Cc1oc(-c2ccccc2Cl)nc1Cn1cccc1C1=NC(c2ccccc2)CO1 (stereo not drawn) | 7.3µM* | u | -1% | u | u | 11µM*
CC(C)(C)C(=O)N1CCn2c1nc1ccccc12 | 5% | 2.6µM* | 7% | 3%[46.1 µM] | u | -8%
COc1ccc(-c2noc(CN(C(=O)c3cc(OC)c(OC)cc3OC)C(C)C)n2)cc1 | -28%[46.1 µM] | x | x | u | -1 | x
CC(C)CCNC(=O)c1c(N)n(CC2CCCO2)c2nc3ccccc3nc12 (stereo not drawn) | -23% | 3% | x | u | -11 | u
CN(CC1COc2ccccc2O1)c1nc(-c2cccnc2)nc2ccccc12 (stereo not drawn) | u | u | u | 2.6µM* | -17 | 11µM*
Cc1[nH]c2ccccc2c1C(=O)COC(=O)C1CC(O)CN1S(=O)(=O)c1ccc(Cl)cc1 (stereo not drawn) | -4% | u | 20% | -4%[46.1 µM] | 0 | 0%
CC1Cc2cc(S(=O)(=O)CCC(=O)Nc3ccc(Cl)cc3F)ccc2N1C(=O)C1CC1 (stereo not drawn) | -8%[46.1 µM] | x | x | x | u | x
COc1cccc(N2CCN(C(=O)c3oc4ccccc4c3NC(=O)CCc3cc(OC)no3)CC2)c1 | -29%[46.1 µM] | u | u | -20%[46.1 µM] | -61* | -19%
CCNS(=O)(=O)c1ccc(CCC(=O)O)cc1 | u | 33% | 12% | 3% | -36 | 10µM*
Cc1nnc(SCCn2c(N(C)Cc3ccccc3)nc3c2c(=O)[nH]c(=O)n3C)s1 | x | u | x | 0% | -6 | 4%
CCc1ccc2c(c1)C1(NN=C(c3cccc4ccccc34)S1)C(=O)N2 (stereo not drawn) | x | -21% | 2.9µM* | x | u | u
SMILES | Lassa entry inh | Pf growth 96h | Pf growth 48h | Marburg entry inh | HCMV inh | HCV inh
O=S(=O)(c1ccc2ccccc2c1)N1CCN(C2CCN(Cc3ccccc3)CC2)CC1 | u | 1% | u | u | -28 | 22µM*
CC1Cc2ccccc2N1C(=O)CSc1nnc(-c2ccccc2)c(-c2ccccc2)n1 (stereo not drawn) | u | -7% | 0% | u | -83* | 10µM*
COc1ccc(-n2ccn(CC(=O)NCCc3ccccc3)c(=O)c2=O)cc1OC | 25%[46.1 µM] | x | x | x | 1 | x
c1ccc(CNc2ncnc3scc(-c4cccs4)c23)nc1 | x | 23% | 6% | x | -84* | u
CCCCOc1c(Cl)cc(C(=O)N(Cc2ccc(C)o2)C2CCS(=O)(=O)C2)cc1Cl (stereo not drawn) | -2%[46.1 µM] | x | x | u | -110* | x
C[C@H]1CN([C@@H](C)CO)C(=O)CCCn2nncc2CO[C@H]1CN(C)C(=O)Nc1ccnc(N2CCOCC2)c1 | x | x | x | x | 20 | x
CCOc1ccc(/C=C/C2=Cc3c(sc(NC(=O)CSc4n[nH]c(N)n4)c3C#N)C(C)(C)C2)cc1 | -17% | 8.3µM* | 10µM* | u | -19 | u
CCCCCCn1c(SCC(=O)c2c(N)n(C)c(=O)n(C)c2=O)nc2ccccc21 | 6% | 0.93µM* | x | 5% | u | u
CN1CCC[C@@H]1c1cccnc1 | x | 15µM* | -6% | u | x | x
CCOc1ccccc1CNC(=O)c1sc2ncccc2c1-n1cccc1 | 10%[46.1 µM] | x | x | x | -22 | x
CCOCC(=O)Nc1ccc(S(=O)(=O)Nc2nccs2)cc1 | x | 12µM* | -5% | x | 42 | 21%
CCc1c(C)c2ccc(O)c(CN3CCN(c4ccc(OC)cc4)CC3)c2oc1=O | 8%[46.1 µM] | x | x | u | -6 | x
COc1ccc(CNc2nc(-c3ccco3)nn2S(=O)(=O)c2ccc3ccccc3c2)cc1OC | -3%[46.1 µM] | x | x | -6%[46.1 µM] | 9 | x
CCC(=O)N1CCC1(C)C(=O)Nc1ccc2c(c1)CCN2C(C)=O (stereo not drawn) | x | x | x | x | -2 | x
COc1cc(C2c3c(oc4ccccc4c3=O)C(=O)N2c2ccccn2)cc(OC)c1OC (stereo not drawn) | 15%[46.1 µM] | x | x | -11%[46.1 µM] | 8 | x
CCC(C)NC(=O)c1c(N)n(CC2CCCO2)c2nc3ccccc3nc12 (stereo not drawn) | -14% | 13µM* | 12µM* | -6% | -20 | -8%
O=C(CCCN1C(=O)c2cccc3cccc(c23)C1=O)N1CCN(c2ccc(F)cc2)CC1 | u | -16% | u | u | -37 | 11µM*

Source: PubChem BioAssay (National Center for Advancing Translational Sciences (NCATS))
